# Measured values published in PubChem BioAssay AID818 (SRMLSC, 2007).
# Out of some 140,000 compounds screened, about 2,100 (1.5%) were called active. The sample holds actives, similar compounds and a random draw of the others, so the mix is not that of the screen.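 Rule for the calls: active = viability at or under a set limit, the compound median less 4 SD (cut at about 6% in these data); inactive = the rest.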
# Experiment: primary screen for growth suppressors in beta-catenin knockout HCT116 cells (colon tumor, human) (AID 818);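 note: 0% = Hyamine 1622 control at 20 µM and 100% = untreated cell control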
# Conditions: CellTiter-Glo, 60 h, at 10 µM, active compounds read low
row,SMILES,viability
1,CSc1nc(C)cc(SC(C(C)=O)C(=O)Nc2ccccc2)n1 (configuration not stated),88.4% (inactive)
2,Cc1cc(NC(=O)CCC(=O)N(c2cccc(F)c2)C(C(=O)NC2CCCC2)c2ccncc2)no1 (configuration not stated),94.3% (inactive)
3,Cn1cc([N+](=O)[O-])c(C(=O)Nc2cnn(Cc3ccc(F)cc3)c2)n1,8.14% (inactive)
4,CCCCOc1ccc(C(=O)NCc2ccncc2)cc1,70.7% (inactive)
5,COc1ccc(-n2c(C)nc3c(cnn3-c3ccccc3)c2=O)cc1,29.9% (inactive)
6,O=C(Nc1ccc([N+](=O)[O-])cc1)C1(c2ccccc2)CCOCC1,94.8% (inactive)
7,Cc1ccc(SCC(=O)c2sc(-c3ccccc3)nc2C)cc1,94.5% (inactive)
8,CC(=O)N1CCN(c2cccc(C)c2C)CC1,99.9% (inactive)
9,Cn1cc([N+](=O)[O-])c(C(=O)Nc2ccc3c(c2)OCCO3)n1,5.15% (active)
10,Nc1c(C(=O)NCc2ccccc2)nnn1Cc1cccc(Cl)c1,25.6% (inactive)
11,CCCCCC(=O)NC(=S)NNC(=O)c1ccc([N+](=O)[O-])cc1,42.3% (inactive)
12,COc1ccc(/C=C(/CC(=O)Nc2ccc(C)cc2)c2nc3ccccc3s2)cc1,73% (inactive)
13,CCOC(=O)c1cnc(-n2nc(C)cc2C)nc1NNc1cc(C)nc(-c2ccccc2)n1,3.41% (active)
14,S=C(NCc1ccc(Cl)cc1)NC12CC3CC(CC(C3)C1)C2,3.01% (active)
15,COC(=O)/C(=C1\Oc2ccc(C(C)(C)C)cc2S1)C(F)(F)F,102% (inactive)
16,Cn1c(C(=O)NCCN2CCc3ccccc3C2)cc2c(=O)[nH]c3ccccc3c21,87.4% (inactive)
17,COc1ccc(CCNc2cc(C)nc3c(-c4ccc(Cl)cc4)c(C)nn23)cc1OC,74.8% (inactive)
18,CC(=O)OC(C)C[N+](C)(C)C (configuration not stated),102% (inactive)
19,COc1ccc(O[C@H]2C=C[C@@H](c3ccccc3)O[C@@H]2CO/N=C/C[C@@H]2C=C[C@H](OC(C)=O)[C@@H](COC(C)=O)O2)cc1,88.8% (inactive)
20,C/C(CCC(=O)OC[C@H]1O[C@H](C#Cc2ccccc2)C=C[C@@H]1Oc1ccc(C)cc1)=N\OC[C@@H](O)[C@H]1O[C@@H]2OC(C)(C)O[C@@H]2[C@H]1O,86.2% (inactive)
21,CCCCOc1ccc(C(=O)NN2CCN(C)CC2)cc1,87.1% (inactive)

row,SMILES,viability
1,CC(C)C(=O)Nc1cccc(NC(=O)c2ccc([N+](=O)[O-])cc2Cl)c1,96% (inactive)
2,Cc1[nH]n(-c2ccccc2)c(=O)c1/C=N/NC(=O)c1ccoc1C,3.98% (active)
3,COc1ccc(Nc2cc(C)nc(-n3nc(C)cc3C)n2)cc1,15.2% (inactive)
4,O=C(Nc1ccccc1F)c1ccccc1-c1ccc(C(F)(F)F)cc1,77.4% (inactive)
5,Cc1ccc(NC(=O)COC(=O)CCc2nc3ccccc3n2-c2ccccc2)c(C)c1,79.9% (inactive)
6,COc1cccc2cc(C(=O)N3CCN(C(=O)c4ccccc4)CC3)c(=O)oc12,100% (inactive)
7,COc1ccc(CC(=O)Nc2ccc(C(=O)NC(C)(C)C)cc2)cc1,84.5% (inactive)
8,COc1cccc(/C=N/Nc2ncc(C(F)(F)F)cc2Cl)c1O,2.51% (active)
9,CC(=O)COc1ccc2c(-c3ccccc3)cc(=O)oc2c1,95.5% (inactive)
10,COc1cccc(NC(=S)NCc2ccco2)c1,96.7% (inactive)
11,C/C(=N\Nc1ccc([N+](=O)[O-])cc1)c1ccc(-n2nncc2C(C)(C)C)cc1,97.1% (inactive)
12,CCC(C(=O)OCCN(CC)CC)c1ccccc1 (configuration not stated),106% (inactive)
13,COc1cc(OC)nc(N/N=C(\c2ccccc2)c2ccncc2)n1,63.6% (inactive)
14,COC(=O)CN1C(C)=Nc2ccc(Br)cc2C1c1ccccc1 (configuration not stated),0.76% (active)
15,CN(CC(=O)Nc1ccc(S(=O)(=O)N2CCCC2)cc1)Cc1ccc(Cl)c(Cl)c1,65.4% (inactive)
16,CCSc1nc(C)nc2c1oc1ccccc12,95.4% (inactive)
17,CCN(CC)c1ccc(/C=N/Nc2nc(C)cc(=O)[nH]2)cc1,76.5% (inactive)
18,N#CC1=C(N)Oc2c(sc3ccccc23)C1c1ccco1 (configuration not stated),3.24% (active)
19,C[C@@H](O)c1nc2ccccc2n1N,96% (inactive)
20,CCOC(=O)c1nn(-c2ccccc2F)c2nc(Nc3ccccc3)cc(=O)n12,94.3% (inactive)
21,Cc1noc(COc2ccccc2OCC(O)CNC(C)(C)C)n1 (configuration not stated),98.6% (inactive)

row,SMILES,viability
1,O=C(/C=C/c1ccc(Cl)cc1Cl)c1cccnc1,0.88% (active)
2,Cc1ccn(CC(=O)N2N=C(C(F)F)CC2(O)C(F)F)n1 (configuration not stated),101% (inactive)
3,Cc1cc(C)cc(C(=O)NC(=S)Nc2ccc3[nH]c(=O)[nH]c3c2)c1,95.8% (inactive)
4,O=C(Nc1cc(C(F)(F)F)ccc1Cl)C(=O)N1CCCCC1,99.1% (inactive)
5,N#Cc1cccc(NC(=O)COC(=O)c2ccccc2C(=O)c2ccc(Cl)c([N+](=O)[O-])c2)c1,3.2% (active)
6,c1ccc2c(c1)C(=NC1CCCCC1)NC2=NC1CCCCC1,5.56% (active)
7,CCC(CC)C(=O)N1CCN(c2cccc(C)c2C)CC1,43.6% (inactive)
8,CC(C)(C)NC(=O)C(=O)NCc1ccncc1,98.5% (inactive)
9,O=C(CCCN1C(=O)/C(=C/c2ccco2)SC1=S)Nc1ccccc1,25.7% (inactive)
10,CCc1ccc(NC2Nc3cc(C)nn3S2)cc1 (configuration not stated),95.4% (inactive)
11,COc1cc2c(cc1OC)C(Nc1ccc(S(N)(=O)=O)cc1)=NC(C)(C)C2,101% (inactive)
12,CCCCCC(=O)Nc1ccc(S(=O)(=O)Nc2ccc(Cl)nn2)cc1,102% (inactive)
13,Clc1cccc(CN2COc3c(cc(Cl)c4cccnc34)C2)c1,3.67% (active)
14,COC(=O)C(NC(=O)c1ccc(OC)cc1)(Nc1ncc(S(=O)(=O)c2ccc([N+](=O)[O-])cc2)s1)C(F)(F)F (configuration not stated),77.8% (inactive)
15,COc1ccc(CCN(C(=O)COc2ccccc2)c2nc(-c3ccccc3)cs2)cc1OC,77.2% (inactive)
16,CCC(C)(NC(=O)c1ccccn1)C(=O)NC1CCCCC1 (configuration not stated),89.8% (inactive)
17,CCc1nnc(NC(=O)/C=C/c2ccc(C)o2)s1,97.8% (inactive)
18,CC(=O)Nc1ccc(S(=O)(=O)NCC(=O)OCc2cc(=O)oc3ccc4ccccc4c23)cc1,83.8% (inactive)
19,CCOC(=O)c1c(C)[nH]c2c1-c1ccccc1C(=O)C2=O,1.06% (active)
20,CCC(C)NCCOCCOc1ccc(Br)cc1C (configuration not stated),70.2% (inactive)
